Experimental findings from PubChem BioAssay (NCATS) are described below.

Assay [1] in a line: qHTS assay for measurement of the activity of small molecule inhibitors on Zika virus induced Caspase-3 activity in human iPSC derived neural progenitor cells (hNPCs) (AID 1224857). Further: nearly all actives have a fitted effect of over 65% in size. Further: potency means the concentration at half of the fitted maximal effect. In a few lines: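 After overnight (16–20 h) culture at 350 cells/well, hNPCs get compound, then ZIKV 2 FFU/cell one hour later. Six hours on, Caspase-Glo 3/7 is added and luminescence measured.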
(In general: qHTS replaces the single test concentration by a dilution series.)

A short description of assay [2]: qHTS assay for measurement of the activity of small molecule inhibitors on Zika virus induced Caspase-3 activity in human astrocytoma cells (AID 1224859). Further: potency means the concentration at half of the fitted maximal effect. The gist of the method: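 Inhibition of Zika-induced caspase-3/7 activity: SNB-19 cells, 1 h compound pretreatment, ZIKV 2 FFU/cell for 6 h at 37 C, Caspase-Glo luminescence read-out.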
Assay [3] can be described thus: qHTS Screen of the MIPE 4.0 Collection Against Ewings Sarcoma (RDES) (AID 1259252). Further: nearly all actives have a fitted effect of over 35% in size. Further: potency means the concentration at half of the fitted maximal effect. In a few lines:
(§1)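 Cells plated in serum-containing RPMI (5% FBS) and treated with compound dilutions for 48 h. Readout luminescent viability; normalization relied on vehicle (no inhibition) and media-only columns (full inhibition).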

Assay [4] can be described thus: qHTS Screen of the MIPE 4.0 Collection Against Ewings Sarcoma (TC71) (AID 1259253). Further: nearly all actives have a fitted effect of over 40% in size. Further: potency means the concentration at half of the fitted maximal effect. In a few lines:
as §1

The nature of assay [5]: qHTS Screen of the MIPE 4.0 Collection Against Ewings Sarcoma (EW8) (AID 1259255). Further: nearly all actives have a fitted effect of over 35% in size. Further: potency means the concentration at half of the fitted maximal effect. The gist of the method: as §1
Assay [6] in a line: qHTS Screen of the MIPE 4.0 Collection Against Ewings Sarcoma (TC32) (AID 1259256). Further: nearly all actives have a fitted effect of over 45% in size. Further: potency means the concentration at half of the fitted maximal effect. The gist of the method:
as §1

Assay [7] is described as follows: P-glycoprotein substrates identified in KB-8-5-11 adenocarcinoma cell line, qHTS therapeutic library screen (AID 1346987). Further: nearly all actives have a fitted effect of over 65% in size. Further: potency means the concentration at half of the fitted maximal effect. In a few lines:
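Human cervical adenocarcinoma KB-8-5-11 cells, selected in colchicine to over-express P-gp and assayed without it, were exposed for 72 h to titrated compounds. An ATP-based luminescent viability signal gave AC50.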

Assay [8] in a line: NS1 protein of Zika virus - qHTS assay to identify small molecule inhibitors in human HEK 293 cells (AID 1347053). Further: nearly all actives have a fitted effect of over 55% in size. Further: potency means the concentration at half of the fitted maximal effect. In a few lines: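 In this cell-based screen, HEK 293 cultures received compound for one hour before Zika MR766 at MOI = 0.5. NS1 was quantified 24 hours later by TR-FRET, normalized to virus-free wells and infected wells.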
Assay [9] can be described thus: Identifying Small Molecule Inhibitors of Pancreatic Cancer Stem Cells (SN12C, Adherent) (AID 1259358).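 Further: cell survival measured after 48 h of compound exposure.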 Further: potency means the concentration at half of the fitted maximal effect. In a few lines:
(§2)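 Pre-formed 14-day tumor spheroids or adherent cells dosed and incubated 48 h, 37C, 5% CO2. Viability assessed by CellTiter-Glo.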

The nature of assay [10]: Identifying Small Molecule Inhibitors of Pancreatic Cancer Stem Cells (SN12C, Spheroid) (AID 1259360). Further: potency means the concentration at half of the fitted maximal effect. Particulars: Potency: SN12C spheroid viability. In a few lines: (§3)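 Endpoint: ATP-based luminescence, 48 h drug exposure. Bortezomib at 9.2 uM final as full-kill control; DMSO vehicle as negative control; activity normalized between vehicle and cell-free wells.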
Assay [11] can be described thus: Identifying Small Molecule Inhibitors of Pancreatic Cancer Stem Cells (A278, Adherent) (AID 1259361).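 Further: viability read after 48 h compound exposure; nearly all actives have a fitted effect of over 35% in size.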 The gist of the method:
as §2

A short description of assay [12]: Identifying Small Molecule Inhibitors of Pancreatic Cancer Stem Cells (Panc1, Adherent) (AID 1259362). Further: potency means the concentration at half of the fitted maximal effect. Conditions: Potency: viability. The gist of the method: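 Viability is scored by CellTiter-Glo luminescence 48 h after dosing, expressed as percent activity against vehicle and no-cell references. Spheroid formats rely on cells cultured 14 days in stem cell media beforehand.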

A short description of assay [13]: P-glycoprotein substrates identified in KB-3-1 adenocarcinoma cell line, qHTS therapeutic library screen (AID 1346986). Further: nearly all actives have a fitted effect of over 60% in size. The gist of the method: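 Dose-response cytotoxicity, KB-3-1 vs P-gp-high KB-8-5-11, no colchicine in assay medium. Read: CellTiter-Glo at 72 h.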
A short description of assay [14]: qHTS assay to identify small molecule inhibitors of chordoma cells - UCH-1 (AID 1259355). Further: nearly all actives have a fitted effect of over 55% in size. The gist of the method: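 800 cells/well, overnight attach; compounds pinned at 15 concs, then auranofin/camptothecin/doxorubicin/rubitecan/topotecan combo added; 48hr 37 C, 5% CO2; CellTiter-Glo, 30min RT, luminescence.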
Assay [15] is described as follows: qHTS assay to identify small molecule inhibitors of chordoma cells - UCH-2 (AID 1259356). Further: series mostly up to about 46 µM.
A short description of assay [16]: Identifying Small Molecule Inhibitors of Pancreatic Cancer Stem Cells (A2780, Spheroid) (AID 1259357). Further: potency means the concentration at half of the fitted maximal effect.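 Further: spheroids pre-formed over 14 days in stem cell medium on hydrogel; compound exposure lasted 48 h before the ATP luminescence read.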 Particulars: Potency: A2780 spheroid viability. In a few lines: as §3
The target of assay [17] is Atrial natriuretic peptide receptor 1 (Homo sapiens) (UniProt P16066). The assay is described as follows: Natriuretic polypeptide receptor (hNpr1) antagonism - Pilot screen (AID 1347049; calls by dose curve;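 further: HEK293 cells with hNpr1 and GloSensor cGMP luciferase stimulated by 0.1 nM hNppA; agonist-evoked cGMP luminescence read 20 min after hNppA addition; series mostly up to about 58 µM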). The gist of the method:
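Receptor antagonism read as cGMP-dependent luminescence in hNpr1/pGS-40F HEK293 cells: pre-read after 30 min compound exposure, post-read 20 min after hNppA agonist at 0.1 nM final, all at room temperature, protected from light; A-71915 titration as control.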

The target in assay [18] is Atrial natriuretic peptide receptor 2 (Homo sapiens) (UniProt P20594). The assay is described as follows: Natriuretic polypeptide receptor (hNpr2) antagonism - Pilot subtype selectivity assay (AID 1347050; calls by dose curve). The gist of the method:
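Antagonist mode: compounds (LOPAC1280, seven 1:5 dilutions) added 30 min before 1 nM hNppC stimulation of hNpr2-HEK293 cGMP-sensor cells; luminescence read before and 20 min after agonist at ambient temperature.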

Several values for one entry are separate records, joined by “and”; a condition that tells them apart may be missing. Identical values can stand only once. Results filed as inconclusive are left out. Activity calls are given as the source filed them. Unless noted, the call rests on the fitted dose curve; in most records, active means well fitted curve in the direction sought with a large enough effect; inconclusive means small, poorly fitted or top-dose-only effect, or another doubt; inactive means no such curve, though single readings can be large; an effect the other way counts as inactive or inconclusive.

Atrial natriuretic peptide receptor 2 (Homo sapiens), sequence (P20594 whole entry, looked up): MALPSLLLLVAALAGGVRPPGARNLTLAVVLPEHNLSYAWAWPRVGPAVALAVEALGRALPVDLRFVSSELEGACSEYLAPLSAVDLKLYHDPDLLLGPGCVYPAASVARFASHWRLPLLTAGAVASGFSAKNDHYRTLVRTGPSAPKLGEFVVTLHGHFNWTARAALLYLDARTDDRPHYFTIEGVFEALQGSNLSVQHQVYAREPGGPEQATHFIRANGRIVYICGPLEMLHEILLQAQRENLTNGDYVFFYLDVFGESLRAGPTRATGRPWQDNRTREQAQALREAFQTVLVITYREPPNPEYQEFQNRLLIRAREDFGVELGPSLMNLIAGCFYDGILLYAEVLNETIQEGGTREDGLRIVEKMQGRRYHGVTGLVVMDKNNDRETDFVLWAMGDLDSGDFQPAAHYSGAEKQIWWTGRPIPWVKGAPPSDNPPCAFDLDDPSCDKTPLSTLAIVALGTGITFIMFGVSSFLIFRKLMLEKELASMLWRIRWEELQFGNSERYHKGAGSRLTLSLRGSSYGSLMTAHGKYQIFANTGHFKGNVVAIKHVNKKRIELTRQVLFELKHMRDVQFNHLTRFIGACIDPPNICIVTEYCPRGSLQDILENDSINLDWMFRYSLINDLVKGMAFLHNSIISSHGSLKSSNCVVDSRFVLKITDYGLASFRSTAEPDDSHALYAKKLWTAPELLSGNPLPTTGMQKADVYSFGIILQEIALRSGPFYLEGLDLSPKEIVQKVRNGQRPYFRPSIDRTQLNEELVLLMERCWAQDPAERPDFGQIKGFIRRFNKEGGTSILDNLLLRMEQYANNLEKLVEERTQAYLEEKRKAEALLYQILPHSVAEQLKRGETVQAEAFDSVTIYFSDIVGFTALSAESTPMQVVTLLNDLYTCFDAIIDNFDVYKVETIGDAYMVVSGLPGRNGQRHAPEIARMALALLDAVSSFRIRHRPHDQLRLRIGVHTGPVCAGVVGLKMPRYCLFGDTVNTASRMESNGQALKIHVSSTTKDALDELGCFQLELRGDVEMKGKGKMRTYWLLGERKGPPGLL
Atrial natriuretic peptide receptor 1 (Homo sapiens), sequence (P16066 whole entry, looked up): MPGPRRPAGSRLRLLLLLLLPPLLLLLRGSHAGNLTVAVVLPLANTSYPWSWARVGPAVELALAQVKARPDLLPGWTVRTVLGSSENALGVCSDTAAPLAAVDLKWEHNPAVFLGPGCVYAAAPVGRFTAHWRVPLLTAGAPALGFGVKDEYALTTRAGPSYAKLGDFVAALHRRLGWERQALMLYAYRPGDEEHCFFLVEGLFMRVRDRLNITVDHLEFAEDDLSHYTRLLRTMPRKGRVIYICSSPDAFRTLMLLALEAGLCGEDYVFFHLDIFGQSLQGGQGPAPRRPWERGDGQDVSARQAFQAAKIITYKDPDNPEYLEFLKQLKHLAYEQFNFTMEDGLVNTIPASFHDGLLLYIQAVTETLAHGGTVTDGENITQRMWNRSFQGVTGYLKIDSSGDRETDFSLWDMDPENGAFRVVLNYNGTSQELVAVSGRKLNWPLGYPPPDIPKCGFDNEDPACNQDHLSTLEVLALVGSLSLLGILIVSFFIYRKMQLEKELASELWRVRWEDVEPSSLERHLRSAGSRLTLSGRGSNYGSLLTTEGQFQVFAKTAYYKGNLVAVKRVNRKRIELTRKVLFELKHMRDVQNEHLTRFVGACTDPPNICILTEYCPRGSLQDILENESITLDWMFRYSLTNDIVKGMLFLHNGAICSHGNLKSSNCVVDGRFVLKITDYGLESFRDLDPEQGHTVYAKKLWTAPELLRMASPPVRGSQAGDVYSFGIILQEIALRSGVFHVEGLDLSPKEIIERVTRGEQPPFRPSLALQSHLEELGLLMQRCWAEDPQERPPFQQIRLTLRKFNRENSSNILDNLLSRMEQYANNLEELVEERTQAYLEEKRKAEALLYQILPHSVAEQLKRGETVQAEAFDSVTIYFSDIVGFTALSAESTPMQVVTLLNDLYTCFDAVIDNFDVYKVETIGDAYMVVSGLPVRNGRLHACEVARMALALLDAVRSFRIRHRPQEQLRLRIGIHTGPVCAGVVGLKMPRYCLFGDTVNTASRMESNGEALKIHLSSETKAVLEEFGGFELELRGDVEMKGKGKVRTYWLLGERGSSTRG

With `CNC(=O)c1ccc(-c2cnc3ncc(Cc4ccc5ncccc5c4)n3n2)cc1F`, the Potency entry in assay [1], in assay [2], in assay [3], in assay [4], in assay [5] and in assay [6] was “inactive” in each case. Besides, the Potency entry in assay [7] and in [8] was “inactive” each time.
As to `CN(C)Cc1c(C(=O)NCCOc2ccc(C(=O)NO)cc2)oc2ccccc12`, the Potency entry in [1], in [2] and in [8] was “inactive” throughout. The Potency was 1050 nM (active) in [3]; 935 nM (active) in assay [4]; 1050 nM (active) in [5]; 833 nM (active) in assay [6]; 7.43 µM (active) and 4.61 µM (active) in assay [7].
For `CCCCN1CCC(CNC(=O)c2c3n(c4ccccc24)CCCO3)CC1`, the Potency entry in assay [1], in [2], in assay [9], in assay [10] and in assay [12] was “inactive” in each case. For the same compound, the values for the Potency in assay [3], in assay [4] and in assay [5] were 8330 nM (active), 9350 nM (active) and 14800 nM (active), respectively. Also, the IC50 (viability decrease) result in assay [11] was “inactive”.
In the case of `C[C@]12CC[C@H](O)CC1=CCC1C2CC[C@]2(C)C(n3cnc4ccccc43)=CCC12` (stereo partly drawn), the Potency result in assay [1], in assay [2], in assay [3], in [4], in assay [5] and in assay [7] was “inactive” in each case. Besides, in [8], the Potency entry was “inactive”.
`Cc1cn2c(-c3cn[nH]c3)cnc2c(Nc2ccc(C(=O)N3CCNCC3)cc2F)n1`: the Potency entry in assay [1], in assay [2], in assay [7] and in [8] was “inactive” throughout. The Potency is 16600 nM (active) in [3], 18700 nM (active) in [4], 16600 nM (active) in assay [5] and 20900 nM (active) in [9].
Consider `Cn1cncc1[C@@](N)(c1ccc(Cl)cc1)c1ccc2c(c1)c(-c1cccc(Cl)c1)cc(=O)n2C`, for which the Potency entry in assay [1] and in assay [2] was “inactive” in each case. Further, the Potency is 7430 nM (active) in assay [3], 4690 nM (active) in assay [4], 5260 nM (active) in [5] and 3.72 µM (active) in [7]. Moreover, the IC50 (viability decrease) in assay [11] was 23500 nM (active).
With `O=C1CCC[C@@H]2[C@H]3CCC[N+]4([O-])CCC[C@@H](CN12)[C@@H]34` (stereo partly drawn), the Potency result in [1], in assay [2], in assay [3], in assay [4], in [5] and in assay [7] was “inactive” in each case. Moreover, the Potency entry in [8] is “inactive”.
In the case of `Cn1c(=O)n(-c2ccc(C(C)(C)C#N)cc2)c2c3cc(-c4cnc5ccccc5c4)ccc3ncc21`, the Potency entry in assay [1] and in assay [2] was “inactive” in each case. Moreover, the Potency in assay [3] is 46.9 nM (active); in [4], 59 nM (active); in assay [5], 29.6 nM (active); in assay [9] it was 74.3 nM (active); in assay [10], 148 nM (active); in [7], 366 nM (active) and 18.7 nM (active).
With `COc1cccc(-c2ccc(NC(=O)C3=C(C(=O)O)CCC3)c(F)c2)c1`, the Potency is 2640 nM (active) in [1]; 2350 nM (active) in assay [2]; 14800 nM (active) in assay [3]; 11800 nM (active) in assay [4]; 9350 nM (active) in assay [5]; 2090 nM (active) in assay [8].
On to `Cc1cn2cc(C(=O)N(C)CCO)cc(N[C@@H]3CCOc4cccc(C)c43)c2n1`, for which the Potency entry in [1], in assay [2], in assay [3], in assay [4], in assay [5] and in [13] was “inactive” each time. The Potency result in [7] and in assay [8] was “inactive” each time.
Turning to `CCc1cc2c(cc1N1CCC(N3CCOCC3)CC1)C(C)(C)c1[nH]c3cc(C#N)ccc3c1C2=O`, the Potency result in assay [1], in assay [2], in assay [3], in assay [4], in [5] and in [6] was “inactive” throughout. Further, the Potency entry in assay [8] was “inactive”.
Consider `CC(C)(C)NC(=O)[C@H]1CN(Cc2cccnc2)CCN1C[C@@H](O)C[C@@H](Cc1ccccc1)C(=O)N[C@H]1c2ccccc2C[C@H]1O`, for which the Potency result in assay [1], in assay [2] and in [14] was “inactive” in each case. Moreover, the Potency is 1050 nM (active) in [3], 1180 nM (active) in assay [4], 1320 nM (active) in assay [6] and 23.5 µM (active) in assay [7]. In addition, the compound was called inactive in [15].
With `Cc1cnc(-c2cnc(NCCNc3ccc(C#N)cn3)nc2-c2ccc(Cl)cc2Cl)[nH]1`, the Potency entry in [1], in assay [2], in assay [16], in assay [9], in assay [10] and in assay [7] was “inactive” throughout. Moreover, the Potency result in [8] is “inactive”. The Potency was 8330 nM (active) in [3], 11800 nM (active) in assay [4] and 16600 nM (active) in assay [5].
For `CC1(C)CC(=O)c2c(C(F)(F)F)nn(-c3ccc(C(N)=O)c(NC4CCC(OC(=O)CN)CC4)c3)c2C1` (stereo not drawn), the Potency result in assay [1], in assay [2] and in [8] was “inactive” each time. For the same compound, the Potency in [3] is 166 nM (active); in [4], 166 nM (active); in [5] it was 209 nM (active); in assay [6] it was 132 nM (active); in assay [7], 662 nM (active) and 820 nM (active).
As to `CC[C@H](CO)Nc1nc(NCc2ccccc2)c2ncn(C(C)C)c2n1`, the Potency entry in assay [1], in assay [2], in assay [17] and in assay [8] was “inactive” in each case. Also, the Potency is 16600 nM (active) in [3]; 20900 nM (active) in assay [4]; 20900 nM (active) in [6]; 20900 nM (active) in assay [16]; 18.7 µM (active) in assay [7]. Further, in [11], the IC50 (viability decrease) is 18700 nM (active). The call in assay [18] was inactive.
For the compound `C[C@@H](Oc1cc(-n2cnc3ccc(CN4CCN(C)CC4)cc32)sc1C(N)=O)c1ccccc1C(F)(F)F`, the Potency result in assay [1], in assay [2] and in [16] was “inactive” in each case. Also, the Potency is 93.5 nM (active) in assay [3]; 74.3 nM (active) in assay [4]; 74.3 nM (active) in [6]; 3.7 nM (active) in [12]; 0.118 µM (active) in assay [7]; 59 nM (active) in assay [8]. Further, the IC50 (viability decrease) in [11] was 18.7 nM (active).
As to `CC(C)c1cnn2c(NCc3ccccc3)cc(N[C@@H](CO)[C@H](O)CO)nc12`, the Potency entry in [1] and in assay [2] was “inactive” in each case. The Potency in assay [3] was 469 nM (active); in [4], 264 nM (active); in assay [5], 372 nM (active); in assay [6], 296 nM (active); in assay [7] it was 1.18 µM (active) and 4.61 µM (active); in assay [8] it was 526 nM (active).
